Measurements reported in PubChem BioAssay AID1220 (Sanford-Burnham Center for Chemical Genomics, 2008).
Among all 190,000 compounds or so, about 1,300 (0.68%) were called active. No stated cut-off is given here; in the data, active means inhibition above about 50%; inactive means the rest. For the sample, actives were picked, then their nearest neighbours and some compounds at random.

Each molecule was assayed against Mannose-6-phosphate isomerase (Homo sapiens) (UniProt P34949) (assay: MPI inhibition at elevated mannose 6-phosphate – biochemical, fluorescence intensity, high mannose 6-phosphate, primary screen (AID 1220)). Conditions: recombinant PMI enzyme, coupled fluorescence intensity; at 20 µM; active compounds read high.
Mannose-6-phosphate isomerase (Homo sapiens), sequence (P34949 whole entry, looked up): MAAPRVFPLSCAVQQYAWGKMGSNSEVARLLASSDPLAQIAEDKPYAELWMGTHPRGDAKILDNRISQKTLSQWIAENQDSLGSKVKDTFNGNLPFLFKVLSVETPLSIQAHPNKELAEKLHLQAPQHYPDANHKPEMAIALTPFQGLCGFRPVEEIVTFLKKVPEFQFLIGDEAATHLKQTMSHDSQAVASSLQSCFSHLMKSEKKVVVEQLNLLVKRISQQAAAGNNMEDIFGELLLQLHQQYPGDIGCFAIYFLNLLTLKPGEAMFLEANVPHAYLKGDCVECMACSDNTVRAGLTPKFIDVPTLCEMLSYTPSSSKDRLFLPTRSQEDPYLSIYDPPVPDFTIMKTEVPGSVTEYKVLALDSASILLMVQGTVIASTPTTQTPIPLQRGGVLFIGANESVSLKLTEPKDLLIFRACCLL

inhibition, active:
Cc1cccc[n+]1C1C(c2ccccc2)C(C#N)=C(C(=C=[N-])C#N)NC1(O)C1CC1 (configuration not stated) 50.8%
COc1ccc(NC(=O)C(c2cc3c(cc2[N+](=O)[O-])OCO3)N2CCN(C=O)CC2)cc1 (configuration not stated) 65.9%
COc1ccc(NC(=S)NCC2CCN(c3ccc(OC)cc3)C2)cc1 (configuration not stated) 55.3%
Cc1cc(C(=O)COc2cccnc2[N+](=O)[O-])c(C)n1Cc1cccs1 64.4%
O=C(NCc1ccccc1)Nc1cccn(Cc2c(F)cccc2Cl)c1=O 53.7%
O=C(O)/C=C/C(=O)Nc1ccc2nccnc2c1 56.2%
CN1C=CC2=C(C#N)C(N)C(C#N)(C#N)[C@H](c3ccccc3)[C@H]2C1 (some centres not stated) 61%
N#C/C(=C\c1cc(Cl)cc(Cl)c1O)C(=O)NC1CCCCC1 66.7%
CN(C)N1C(N)=C(C#N)C(c2cccnc2)C2=C1CCCC2=O (configuration not stated) 57.9%

inhibition, inactive:
CCOc1cc(NC(=S)Nc2ccccc2)c(OCC)cc1NC(=O)c1ccccc1 7.3%
Cc1ccc(S(=O)(=O)Nc2nc3ccc(S(=O)(=O)N4CCCC4)cc3s2)cc1 -22.6%
CC(C)C(c1nnnn1Cc1ccc(F)cc1)N1CCN(C2CCCC2)CC1 (configuration not stated) 3%
CN1C(=O)CC(C(=O)O)SC1=Nc1ccc(F)cc1 (configuration not stated) -4.1%
CC(=O)OC1CC(C)(C)N(OC(=O)c2ccccc2)C(C)(C)C1 -2.2%
Cc1ccc(-c2nnc(-c3ccccc3)c(-c3ccccc3)n2)cc1 -0.5%
Cc1ccc(N)cc1-n1c(C)ccc1C 27.5%
Cc1c(Cl)c([N+](=O)[O-])nn1CCCC(=O)N1CCN(c2ccccc2)CC1 -19.1%
COc1ccccc1N1CCN(C2=Nc3cccc4cccc2c34)CC1 27.3%
O=C(c1ccccc1[N+](=O)[O-])N1CCCN(C(=O)c2ccccc2[N+](=O)[O-])CC1 -6.8%
O=C1C2C3C=CC(C4CC34)C2C(=O)N1/N=C/c1ccc(-c2ccc(Cl)cc2[N+](=O)[O-])o1 (configuration not stated) 7.4%
CCn1c(SCC(=O)NCc2ccccc2)nc2c(c1=O)SC(C)C2 (configuration not stated) 2.5%
O=C(NCC(=O)N1CCCC1)c1cccs1 2%
CCCN1CCN(CCCNC(=S)Nc2ccc(OC)cc2)CC1 6.6%
N#Cc1c2c(c(NCc3cccnc3)n3c1nc1ccccc13)CCC2 11.3%
Cc1cccc(NC(=O)CS(=O)(=O)c2cn(C)c3ccccc23)c1 17.7%
COCCn1c(C)cc(C(=O)CSc2nc3ccccc3o2)c1C -1.7%
C=CCn1c(Cc2ccc(OC)cc2)nnc1SCC(=O)NCCc1ccccc1 -0.7%
O=C(COc1ccc(Cl)cc1)N1CCN(c2ccc([N+](=O)[O-])c(N3CCCCC3)c2)CC1 12.2%
Cc1c(N=Cc2ccc(O)c(Br)c2)cccc1[N+](=O)[O-] 12.1%
CC(/C=N/NC(=O)c1cc(-c2ccc(Cl)cc2)nc2ccccc12)=C\c1ccco1 11.8%
O=C(O)c1cccc(NS(=O)(=O)c2ccc(C3CCCCC3)cc2)c1 -7%
COc1ccc(C2=NOC(C(=O)NC3CCCCC3)C2)cc1OC (configuration not stated) 11.9%
COc1ccc(CN2CCN(c3ccccn3)CC2)c(OC)c1 -6.3%
CC1=C(C(=O)N2CCOCC2)C(c2cccc(C)c2)NC(=S)N1 (configuration not stated) -12.7%
O=C1OC(Nc2ccc(Br)cc2F)c2ccccc21 (configuration not stated) -12.4%
O=C(COc1cccc2cccnc12)NCc1cccs1 37.7%
C/C=C(\C)CN1CCc2cc(OC)c(OC)cc2C1 -34.9%
CCC(NC(=O)C1CCC1)c1ccc(C)cc1 (configuration not stated) 3.8%
CC(C)C(=O)NC(c1cccc([N+](=O)[O-])c1)c1c(O)ccc2ccccc12 (configuration not stated) 26.6%
O=C(OCCN1CCOCC1)c1cccs1 9%
O=C1C(c2ccc(F)cc2)N(Cc2ccc3c(c2)OCO3)C(=O)CN1C1CCCC1 (configuration not stated) 7.2%
COc1ccc(CNCC(O)(c2ccc(Cl)cc2)c2ccc(Cl)cc2)cc1 0%
CC1CC(C)CN(CCCNC(=O)c2csc3c2CCCC3)C1 (configuration not stated) 8.3%
Cc1ccc(NC2=C(NC(=O)c3ccccc3)C(=O)c3ccccc3C2=O)cc1Cl 14%
O=c1cc(Nc2ccc3c(c2)OCO3)[nH]c(=O)n1-c1ccc(Br)cc1 1.9%
O=C(COC(=O)c1ccc(S(=O)(=O)NCc2ccco2)cc1)NCCC1=CCCCC1 -19.9%
CC(=O)OCCCNc1cc(SCc2ccco2)c2nonc2c1[N+](=O)[O-] 40.1%
NC(=O)C1=C[C@H](c2ccc(C(F)(F)F)cc2)C[C@H](OCc2ccc(CO)cc2)O1 43.9%
CCCN1C(=O)S/C(=C\c2ccc(N3CCOCC3)cc2C)C1=O 9.4%
COc1cc2c(cc1OC)CN(C(=O)CSc1nnc(C)s1)CC2 -13.4%
Cn1c(-c2ccc(F)cc2)cnc1NCc1cc2c(cc1[N+](=O)[O-])OCO2 15.7%
O=C(CN1CCN(Cc2ccccc2)CC1)N1CCCc2c1c(=O)oc1ccc(O)cc21 3.1%
